High-throughput results (PubChem)
A selection: hits, their analogues and other compounds. The true share with any hit is near 3.7%.
HTT prom inh: HTT promoter inhibition | HEK293 HTT promoter firefly luciferase reporter, 24 h | Potency, µM (series often up to 57.5 µM), inactives show at the highest dose activity change, negative = inhibition, actives largely listed as inhibitors | 48,000 compounds, 0.93% hits; note: potency is the fitted concentration of half-maximal effect; nearly all actives have a fitted effect of over 50% in size
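Firefly luciferase signal from promoter-reporter HEK293 cells was scaled between vehicle (0%) and zero RLU (-100%). Compounds were tested at final concentrations of up to 57.5 uM over 24 h at 37 degrees C. PTC124 at 50 uM final served as control inhibitor.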
GALK inhibitor: inhibitors of human galactokinase (GALK) | recombinant GALK, Kinase-Glo ATP luminescence, 1 h | Potency, µM (titrated, usually from 57.5 µM), inactives show at the top dose activity, negative = inhibition, actives largely listed as inhibitors | 44,000 tested, under 10 active | AID 1347072;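 note: plate controls were full GALK reaction for no effect and reaction lacking GALK for full effect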
Target sequence (P51570 whole entry, looked up): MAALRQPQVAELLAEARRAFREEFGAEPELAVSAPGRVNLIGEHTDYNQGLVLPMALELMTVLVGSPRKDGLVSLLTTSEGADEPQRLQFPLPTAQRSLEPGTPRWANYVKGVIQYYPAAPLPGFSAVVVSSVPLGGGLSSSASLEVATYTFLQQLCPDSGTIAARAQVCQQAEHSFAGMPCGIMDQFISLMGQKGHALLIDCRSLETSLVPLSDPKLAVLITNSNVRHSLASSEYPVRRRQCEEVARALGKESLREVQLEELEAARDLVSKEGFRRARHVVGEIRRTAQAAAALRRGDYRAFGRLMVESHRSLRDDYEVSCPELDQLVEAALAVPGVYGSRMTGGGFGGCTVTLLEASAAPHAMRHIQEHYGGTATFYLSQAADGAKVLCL
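5 nM GALK with 35 µM ATP and 100 µM galactose in HEPES pH 8.0, MgCl2, NaCl, DTT, BSA; 1 h RT reaction, remaining ATP detected by Kinase-Glo Plus luminescence after 10 min; qHTS concentration series.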
B2AR arrestin ag: beta-arrestin recruitment by human beta2-adrenergic receptor ligands | HTLA Tango cells, beta-arrestin recruitment, luciferase luminescence, 18 h | Potency, µM (titrated, usually from 46.1 µM), actives largely listed as activators | 44,000 tested, under 10 active;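 note: potency is the fitted concentration of half-maximal effect; 0% = DMSO and full agonism = EC100 isoproterenol or metaproterenol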
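First, Tango cells carrying beta2-AR and beta-arrestin fusions received compound up to 46 microM. After 18 hr at 37 degrees C, luciferase substrate was added for 15 minutes, then luminescence gave %Activity for curve fitting.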
TSG101-PTAP inh: inhibitors of HIV-1 PTAP binding to human TSG101, validation; Potency, µM (top dose mostly 115 µM), hits mostly inhibitors; Q99816; 44,000 tested, under 10 active; AID 1347069; Fluorescence polarization, FITC-PTAP peptide/Tsg101, 20 min; note: potency is the fitted concentration of half-maximal effect; 0% is about no effect
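Fluorescence polarization binding of Tsg101 binding domain (10 uM final) to FITC-labeled PTAP-motif peptide (50 nM final) in HEPES pH 7.5/NaCl/Tween 20/EDTA/TCEP buffer; 20 min at r.t. Actives by curve class, <25 µM, efficacy <60% inhibition.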
GPR32 ag: GPR32 (DRV1) agonism, beta-arrestin recruitment | AID 1346428 | CHO-K1 GPR32 beta-arrestin PathHunter luminescence, 90 min; zero percent set by DMSO-only wells | activation, % at 76.9 µM | O75388 | 48,000 compounds, 2.5% hits;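 active = activation of at least 60% and not above a set upper limit, about 1 call in 100 departs from these limits; inconclusive = activation of 40% to 60%, or above that upper limit; inactive = activation under 40%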; note: 0% is about no effect
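Step 1: seed CHO-K1 GPR32 beta-arrestin cells, 2,500/well, overnight at 37 °C. Step 2: add compounds, 90 min at 37 °C. Step 3: detection reagent, 1 h ambient, then luminescence.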
HTT-AS promoter: activates huntingtin-antisense promoter activity. 48,000 compounds, 0.24% hits. HEK293 HTT-AS promoter firefly luciferase reporter, 24 h; response scale: percent change from vehicle, -100% = no light. Potency, µM (doses to about 57.5 µM), for the others: at the highest dose activity change, positive = activation, actives largely listed as activators. AID 1508624; note: potency is the fitted concentration of half-maximal effect; nearly all actives have a fitted effect of over 55% in size
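Luminescence was read after Dual-Glo reagent and a 10 min room-temperature incubation. Values were normalized to vehicle (0% activity) and zero RLU (-100% activity). Reporter HEK293 cells had been exposed to compounds (up to 57.5 uM final) for 24 h.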
The depositor's hits bear a star; i = inactive; ? = inconclusive; / = not tested or not shown; [ ] = another dose, or the depositor's remark. Unless noted, calls come from the whole dose curve; as a rule, active = well fitted curve in the direction sought with a large enough effect; inconclusive = small, poorly fitted or top-dose-only effect, or another doubt; inactive = no such curve, though single readings can be large; an effect the other way counts as inactive or inconclusive.

SMILES	HTT prom inh	GALK inhibitor	B2AR arrestin ag	TSG101-PTAP inh	GPR32 ag	HTT-AS promoter
CCCc1nn2c(=O)cc(COC(=O)c3cccc(NC(=O)CCc4ccccc4)c3)nc2s1	1%	4%	i	i	-6	8%
Cc1c(Cl)cccc1NS(=O)(=O)c1ccc2[nH]cc(C(=O)NC3CCCC3)c(=O)c2c1	?	-2%	i	i	101*	-47%
Nc1cc(C(F)(F)F)ccc1S	-3%	/	/	/	31	-7%
CCOc1ccccc1N1CC(c2nc3ccccc3n2CCOc2ccc(C(C)(C)C)cc2)CC1=O (stereo not drawn)	-5%	-13%	i	i	73*	-16%
CCN(CC)CCNC(=O)c1ccc(-c2nc(CN3CCc4ccccc43)c(C)o2)cc1	-27%	3%	i	i	97*	-26%
O=C(Nc1ccc(Cl)cc1)Nc1ccc(Cl)c(C(F)(F)F)c1	?	/	/	/	?	-67%
C=CC(=O)Nc1cccc(Nc2nc(NC3CCC(N(C)C)CC3)nc3c2ncn3C(C)C)c1 (stereo not drawn)	-38%	/	/	/	/	-42%
CC(=O)Nc1ccc(NC(=O)CN(C)S(=O)(=O)c2ccc3c(c2)CCCC(=O)N3)cc1	-8%	0%	i	i	19	-6%
CCN(CCCNC(=O)c1cc2cc3ccc(OC)cc3nc2s1)c1cccc(C)c1	-4%	4%	i	i	?	2%
Cc1c(C(=O)Nc2ccc(C(=O)O)cc2)nnn1-c1ccccc1	2.5µM*	0%	i	i	-12	-91%
CCn1c2ccccc2c2cc(CN3CCN(Cc4ccc(OC)c(OC)c4)CC3)ccc21	-20%	-2%	i	i	-22	-32%
CC1=C(C(=O)OC2CCCC2)C(c2ccccc2C(F)(F)F)CC(=O)N1 (stereo not drawn)	?	0%	i	i	96*	-33%
Cc1c(Cl)cccc1NC(=O)c1ccc2snnc2c1	-1%	-2%	i	i	-30	-4%
CCCOc1ccc(CC2C(=O)Nc3ccc(Br)cc32)cc1 (stereo not drawn)	-22%	-1%	i	i	78*	-17%
Cc1cc(-c2nc3ncccc3o2)ccc1NC(=O)COc1ccc(C(C)(C)C)cc1	10%	3%	i	i	20	17%
CCCOc1cccc(C(=O)Nc2cccc(-c3nc4ncccc4o3)c2C)c1	-5%	3%	i	i	22	-9%
CN[C@@H]1C[C@H]2O[C@@](C)([C@H]1OC)n1c3ccccc3c3c4c(c5c6ccccc6n2c5c31)C(=O)N[C@H]4O	?	/	/	/	/	-56%
Clc1cccc(-c2noc3ncnc(NC4CCCCC4)c23)c1	?	-2%	i	i	91*	-31%
COc1ccc(NC(=O)/C(C#N)=C/c2ccc(C)o2)cc1	49%	0%	i	i	12	?
C[C@]12CC[C@@H]3c4ccc(O)cc4C[C@@H](CCCCCCCCCS(=O)CCCC(F)(F)C(F)(F)F)[C@H]3[C@H]1CC[C@H]2O (stereo partly drawn)	-21%	/	/	/	/	-6%
CCCCN1CC(c2nc3ccccc3n2CCCCOc2cccc(C)c2C)CC1=O (stereo not drawn)	?	-9%	i	i	109*	-38%
Cc1ccc(CS(=O)(=O)c2ncc(Cl)c(C(=O)Nc3nc4ccc(C)cc4s3)n2)cc1	?	1%	i	i	70*	-86%
CN(C(=O)c1cc2c(=O)n3ccccc3nc2n1C)c1ccccc1	83%	-10%	i	i	-16	5.6µM*
NC(=O)c1cccc2cn(-c3ccc([C@@H]4CCCNC4)cc3)nc12	12%	/	/	/	/	-1%
CNC(=O)c1c(-c2ccc(F)cc2)oc2cc(N(CCO)S(C)(=O)=O)c(C3CC3)cc12	-7%	/	/	/	/	-37%
SMILES	HTT prom inh	GALK inhibitor	B2AR arrestin ag	TSG101-PTAP inh	GPR32 ag	HTT-AS promoter
Cc1cccc(CN2CCN(CC(=O)NCCc3ccc(Cl)cc3)C2=O)c1	-11%	-5%	i	i	75*	-15%
Cc1c(-c2cccc(NC(=O)Nc3ccccc3)c2)nc2ncccn12	10%	-2%	i	i	96*	3%
Nc1ncnc2ccccc12	-7%	/	/	/	/	-13%
COc1cccc(OC)c1-c1cc(C(=O)NC2(C(=O)O)C3CC4CC(C3)CC2C4)nn1-c1ccnc2cc(Cl)ccc12 (stereo not drawn)	5%	/	/	/	/	-8%
Cc1cc(N2CCN(C)CC2)nc2ccc(NC(=O)Nc3ccc(Cl)cc3)cc12	23%	1%	i	i	118*	4%
CCc1ccc(C2CC(=O)Nc3cc4c(cc32)OCO4)cc1 (stereo not drawn)	?	-9%	i	i	72*	-37%
CCc1ccc(NC(=O)c2ccc(F)c(S(=O)(=O)N3CCc4ccccc4C3)c2)cc1	25µM*	0%	i	i	-10	-20%
CCn1c(-c2ccc(S(=O)(=O)N3CCOCC3)cc2)csc1=Nc1ccc(C)c(Cl)c1	-12%	-3%	i	i	-6	-9%
CC(=O)c1[nH]c(C)c(C(=O)NCCc2ccc(C)cc2)c1C	-2%	1%	i	i	-7	-13%
COc1cc(F)c(F)c(Nc2ccc(I)cc2F)c1NS(=O)(=O)C1(C[C@H](O)CO)CC1	-9%	/	/	/	/	-12%
CN(C)c1ccc(-c2nc(-c3ccccn3)no2)cc1[N+](=O)[O-]	?	-9%	i	i	76*	-54%
O=S(=O)(Nc1cccc(F)c1)c1ccc2[nH]c3c(c2c1)CCCCC3	?	-4%	i	i	62*	12%[11.5 µM]
CCc1nc(C)cn1S(=O)(=O)c1ccc(Cl)c(Cl)c1OC	13µM*	6%	i	i	19	-89%
N#CNC(=NCCCCCCOc1ccc(Cl)cc1)Nc1ccncc1	?	/	/	/	/	-44%
COC(=O)c1cc(NC(=O)CCc2c(C)nc3cc(-c4ccccc4)nn3c2C)cc(C(=O)OC)c1	-25%	8%	i	i	-1	-20%
Cc1ccc(CCNc2ncnc3onc(-c4ccc(Cl)cc4)c23)cc1	?	0%	i	i	4	-22%
COc1cc(CNCCSc2nnnn2C)ccc1OCc1ccccc1C	9%	9%	i	i	73*	0%
COc1ccccc1-c1cc2nc(C)c(CCC(=O)NCc3cccc(Cl)c3)c(C)n2n1	13µM*	-1%	i	i	1	-80%
